Values joined by “and” are separate entries in the source; they are usually repeats but may differ in a detail not shown here. Equal entries are not always repeated. Records with an inconclusive call do not appear. Active and inactive are the calls of the source. Unless noted, calls come from the whole dose curve; as a rule, active = well fitted curve in the direction sought with a large enough effect; inconclusive = small, poorly fitted or top-dose-only effect, or another doubt; inactive = no such curve, though single readings can be large; an effect the other way counts as inactive or inconclusive.
Legend:
[1] = target: Mitogen-activated protein kinase 10 (Mus musculus) (UniProt Q61831); assay: JNK3 AlphaScreen Assay (AID 530; active = well fitted curve in either direction with a large enough effect, not every such curve was filed as active;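 note: kinase came from lysate of stimulated human HepG2 cells; signal reports phosphorylation of biotinylated GST-cJun 1-79 at Ser73 with 10 µM ATP; % is set by controls: 0 for no effect and ±100 for the full control effect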)
Summary of the method: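 qHTS titrations with 15 min compound pre-incubation before adding ATP (10 uM final). Read-out: AlphaScreen of Ser73-phosphorylated biotin-GST-cJun using HepG2 lysate JNK3 activated by IL-1β and TNFα.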

[2] = Cell Viability - Mesenchymal (AID 546);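 note: cells exposed to compound for 40 hours before reading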
Summary of the method: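 CellTiter-Glo luminescence (intracellular ATP, 20 min room temperature) after 40 hr compound exposure at 37 °C of 1000 glomerulus-derived human kidney mesenchymal cells/well; AC50 values obtained by fitting qHTS concentration-response data to the Hill equation.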

[3] = Cellular Toxicity (caspase-3) Jurkat (AID 655); settings: Jurkat caspase-3 activation, luminescence; caspase-3 activation: at 92.2 µM (top of the series), DMSO = 0%, tamoxifen = 100%;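 note: cells exposed to compound for 16 h at 37 °C before reading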
Summary of the method: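 qHTS in human Jurkat T-cell leukemia line: 16 hr compound treatment at 37 °C, caspase-3/7 activity measured by Caspase-Glo luminescence. AC50 derived from Hill equation.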

[4] = Cellular Toxicity (caspase-3) BJ (AID 658);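 note: cells exposed to compound for 16 hours; 0% = DMSO basal and 100% = 10 µM staurosporine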
Summary of the method: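 Caspase-Glo 3/7 luminescence, read 1 hr after reagent at room temperature, in normal BJ fibroblasts exposed 16 hours at 37 °C. AC50 values from Hill-equation concentration-response, scaled between DMSO basal and 10 uM staurosporine as 100%.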

[5] = Cellular Toxicity (caspase-3) MRC-5 (AID 659);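 note: 0% = DMSO basal and 100% = 10 µM staurosporine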
Summary of the method: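 Luminescent Caspase-Glo 3/7 read-out (1 h, room temperature) after a 16 h, 37 °C compound exposure of MRC-5 lung fibroblasts at 1500 cells/well. Concentration-response AC50 from Hill equation; 0% DMSO, 100% 10 uM staurosporine.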

[6] = target: Cytochrome P450 3A4 (Homo sapiens) (UniProt P08684); assay: qHTS Assay for Inhibitors and Substrates of Cytochrome P450 3A4 (AID 884); note: % is set by controls: 0 for no effect and ±100 for the full control effect; nearly all actives have a fitted effect of over 50% in size
Chain of Cytochrome P450 3A4 (Homo sapiens) (P08684 whole entry, looked up): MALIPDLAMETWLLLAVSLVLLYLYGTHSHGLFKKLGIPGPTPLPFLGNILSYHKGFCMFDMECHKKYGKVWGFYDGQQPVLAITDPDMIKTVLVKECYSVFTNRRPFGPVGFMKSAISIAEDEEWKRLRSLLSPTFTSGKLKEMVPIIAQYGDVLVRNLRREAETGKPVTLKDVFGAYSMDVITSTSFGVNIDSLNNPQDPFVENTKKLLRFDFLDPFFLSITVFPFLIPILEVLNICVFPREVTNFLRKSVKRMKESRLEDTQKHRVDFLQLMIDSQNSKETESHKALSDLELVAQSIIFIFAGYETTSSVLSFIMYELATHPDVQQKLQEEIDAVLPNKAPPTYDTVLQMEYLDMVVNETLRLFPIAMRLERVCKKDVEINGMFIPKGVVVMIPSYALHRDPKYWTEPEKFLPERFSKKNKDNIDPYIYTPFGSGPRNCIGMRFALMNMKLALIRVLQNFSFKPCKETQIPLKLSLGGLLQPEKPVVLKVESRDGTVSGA
Summary of the method: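 Luminescent readout of luciferin produced by CYP3A4 (20 nM) dealkylation of Luciferin-PPXE, 25 uM (its KM). NADPH-driven reaction ran 60 min at RT after 10 min compound preincubation; data scaled to 57 uM ketoconazole as 100% inhibition.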

[7] = MultiTox-Fluor Cytotoxicity Assay - LYMP1-001 - Live Cells (AID 947);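 note: 0% = DMSO only and full inhibition = tetraoctylammonium bromide control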
[8] = MultiTox-Fluor Cytotoxicity Assay - LYMP1-002 - Live Cells (AID 955);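 note: cells exposed to compound for 16 hours; % is set by controls: 0 for no effect and ±100 for the full control effect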
Summary of the method: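 Cells were seeded at 2500 per well and incubated 5 hr. Compounds were then added for 16 hr at 37 C, followed by MultiTox-Fluor reagent for 60 min at room temperature and fluorescence reading of viable-cell protease signal.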

[9] = Cell Viability - LYMP2-005 (AID 967);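 note: plate controls were DMSO only for no effect and 92 µM tetraoctylammonium bromide control for full effect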
Summary of the method: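 Luciferase-based ATP quantitation served as the viability measure in human lymphoblastoid LYMP2-005 cells exposed to test compounds for 24 h at 37 C in complete culture medium. Potency (AC50) was obtained by fitting concentration-response curves with the Hill equation.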

[10] = Cell Viability - LYMP2-015 (AID 971); note: nearly all actives have a fitted effect of over 55% in size; note: potency is the fitted concentration of half-maximal effect
Summary of the method: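 Cells are seeded at 2500 per well and incubated 5 hr at 37 C. Compounds are added across a concentration series for 24 hr at 37 C. CellTiter-Glo is added, and luminescence is read after 30 min at room temperature.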

[11] = target: Thyroid hormone receptor beta (Homo sapiens) (UniProt P10828); assay: qHTS assay for small molecule agonists of thyroid hormone receptor beta signaling (AID 588545; calls by dose curve;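 note: 0% = DMSO only and 100% = 10 nM T3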)
Chain of Thyroid hormone receptor beta (Homo sapiens) (P10828 whole entry, looked up): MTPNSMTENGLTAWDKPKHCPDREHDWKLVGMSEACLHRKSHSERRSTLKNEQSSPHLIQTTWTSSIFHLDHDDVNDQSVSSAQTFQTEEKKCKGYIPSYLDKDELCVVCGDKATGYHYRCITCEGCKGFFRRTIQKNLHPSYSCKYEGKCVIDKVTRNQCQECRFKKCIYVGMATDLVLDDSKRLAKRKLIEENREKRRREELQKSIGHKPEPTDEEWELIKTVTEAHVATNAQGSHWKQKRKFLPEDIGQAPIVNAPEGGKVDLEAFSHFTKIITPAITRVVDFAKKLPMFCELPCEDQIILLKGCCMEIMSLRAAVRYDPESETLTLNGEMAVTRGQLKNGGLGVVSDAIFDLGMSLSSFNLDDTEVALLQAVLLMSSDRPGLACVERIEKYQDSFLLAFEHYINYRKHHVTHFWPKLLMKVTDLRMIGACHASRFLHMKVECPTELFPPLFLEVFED
Summary of the method: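 Compounds were tested as agonists in TR-UAS-bla-GripTite HEK 293 cells. After 18 hrs at 37 C, CCF4 substrate was added and fluorescence read after 2 hrs at room temperature.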

[12] = target: Voltage-gated inwardly rectifying potassium channel KCNH2 (Homo sapiens) (UniProt Q12809); assay: qHTS Assay for Small Molecule Inhibitors of the Human hERG Channel Activity (AID 588834);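 note: top concentration of the series differs between compounds; % is set by controls: 0 for no effect and ±100 for the full control effect; lower thallium flux fluorescence means stronger hERG block; nearly all actives have a fitted effect of over 50% in size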
Chain of Voltage-gated inwardly rectifying potassium channel KCNH2 (Homo sapiens) (Q12809 whole entry, looked up): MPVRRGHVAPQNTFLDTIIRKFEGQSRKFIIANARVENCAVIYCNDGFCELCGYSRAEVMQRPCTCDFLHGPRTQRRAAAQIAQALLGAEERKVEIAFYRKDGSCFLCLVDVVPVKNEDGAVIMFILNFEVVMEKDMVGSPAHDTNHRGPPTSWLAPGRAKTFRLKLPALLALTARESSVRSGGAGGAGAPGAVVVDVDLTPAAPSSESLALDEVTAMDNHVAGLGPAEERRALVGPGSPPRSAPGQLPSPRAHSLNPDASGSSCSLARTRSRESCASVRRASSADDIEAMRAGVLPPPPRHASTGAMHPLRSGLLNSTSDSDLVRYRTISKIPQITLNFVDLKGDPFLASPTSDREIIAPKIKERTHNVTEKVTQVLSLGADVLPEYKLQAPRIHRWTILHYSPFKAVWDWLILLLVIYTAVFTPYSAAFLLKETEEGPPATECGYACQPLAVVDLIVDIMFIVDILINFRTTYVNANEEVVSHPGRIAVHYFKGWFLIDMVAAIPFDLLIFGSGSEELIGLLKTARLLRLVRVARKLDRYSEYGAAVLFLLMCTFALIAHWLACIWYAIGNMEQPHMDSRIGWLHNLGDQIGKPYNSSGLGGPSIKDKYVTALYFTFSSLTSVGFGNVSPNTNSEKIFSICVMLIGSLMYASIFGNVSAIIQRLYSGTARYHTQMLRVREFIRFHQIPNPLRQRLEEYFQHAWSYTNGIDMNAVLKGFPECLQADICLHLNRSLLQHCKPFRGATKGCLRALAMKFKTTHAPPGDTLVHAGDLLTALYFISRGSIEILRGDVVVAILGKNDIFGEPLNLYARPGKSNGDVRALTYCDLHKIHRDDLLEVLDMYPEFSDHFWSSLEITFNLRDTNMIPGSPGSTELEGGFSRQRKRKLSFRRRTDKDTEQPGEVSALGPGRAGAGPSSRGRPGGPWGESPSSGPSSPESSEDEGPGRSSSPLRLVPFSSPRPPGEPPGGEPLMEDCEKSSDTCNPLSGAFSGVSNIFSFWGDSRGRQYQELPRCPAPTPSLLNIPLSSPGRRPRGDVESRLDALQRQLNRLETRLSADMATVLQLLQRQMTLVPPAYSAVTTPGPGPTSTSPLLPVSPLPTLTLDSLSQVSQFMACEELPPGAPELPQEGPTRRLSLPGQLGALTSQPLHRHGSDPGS
Summary of the method: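 Homogeneous FluxOR thallium flux assay using hERG-expressing U2OS cells (BacMam). Compound treatment about 10 minutes preceded stimulation; reduced fluorescence taken as channel block.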

[13] = qHTS assay for small molecule disruptors of the mitochondrial membrane potential - 5 hr assay (AID 651755; calls by dose curve; note: % is set by controls: 0 for no effect and ±100 for the full control effect; nearly all actives have a fitted effect of over 40% in size)
Summary of the method: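 Membrane-potential dye readout: red aggregate (540 ex/590 em) versus green monomer (490 ex/535 em) fluorescence after 30 min dye loading, following 5 hr compound exposure at 37C of overnight-plated HepG2 cells.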

[14] = qHTS assay for environmental chemicals that activate the Aryl hydrocarbon Receptor (AhR) signaling pathway (AID 651777); settings: 1A2-DRE human hepatoma cells, luciferase, 24 h; activation: stronger effect = higher value; note: % of control where 0% means no effect; nearly all actives have a fitted effect of over 15% in size
Summary of the method: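 Human hepatoma 1A2-DRE cells, stably carrying a dioxin response element and CYP1A2 promoter driving luciferase, were exposed to compounds for 24 hr at 37 C and 5% CO2. Luciferase signal was then read after 30 min One-Glo at room temperature.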

[15] = target: Nuclear receptor ROR-gamma (Homo sapiens) (UniProt P51449); assay: qHTS assay for small molecule antagonists of the retinoid-related orphan receptor gamma (ROR-gamma) signaling pathway (AID 651802);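 note: CHO cells with doxycycline-induced ROR-gamma expression; % is set by controls: 0 for no effect and ±100 for the full control effect; nearly all actives have a fitted effect of over 60% in size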
Chain of Nuclear receptor ROR-gamma (Homo sapiens) (P51449 whole entry, looked up): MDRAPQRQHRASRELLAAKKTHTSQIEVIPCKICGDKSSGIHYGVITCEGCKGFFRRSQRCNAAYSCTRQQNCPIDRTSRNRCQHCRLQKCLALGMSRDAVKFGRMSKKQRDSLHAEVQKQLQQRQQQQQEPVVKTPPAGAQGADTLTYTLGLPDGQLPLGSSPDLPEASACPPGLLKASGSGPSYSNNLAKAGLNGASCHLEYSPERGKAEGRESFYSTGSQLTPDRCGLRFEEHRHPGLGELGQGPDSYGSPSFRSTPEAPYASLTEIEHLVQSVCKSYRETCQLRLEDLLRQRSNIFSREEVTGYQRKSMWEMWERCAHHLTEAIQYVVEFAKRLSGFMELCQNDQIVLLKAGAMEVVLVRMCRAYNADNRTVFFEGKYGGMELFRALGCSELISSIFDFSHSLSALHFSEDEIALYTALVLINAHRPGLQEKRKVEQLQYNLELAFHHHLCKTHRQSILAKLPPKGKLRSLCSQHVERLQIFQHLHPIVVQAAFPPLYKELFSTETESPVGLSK
Summary of the method: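 Steps: cells dispensed; compound or DMSO transferred by pin tool; doxycycline added to induce the ROR response element-driven luciferase; plates held 16hr at 37C; ONE-Glo added and luminescence measured.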

[16] = target: Nuclear receptor subfamily 1 group I member 2 (Rattus norvegicus) (UniProt Q9R1A7); assay: qHTS assay for small molecule activators of the rat pregnane X receptor (rPXR) signaling pathway (AID 651751; call rule not given here; note: 0% is about no effect); settings: rPXR reporter cells, luciferase (One-Glo), 24 h
Chain of Nuclear receptor subfamily 1 group I member 2 (Rattus norvegicus) (Q9R1A7 whole entry, looked up): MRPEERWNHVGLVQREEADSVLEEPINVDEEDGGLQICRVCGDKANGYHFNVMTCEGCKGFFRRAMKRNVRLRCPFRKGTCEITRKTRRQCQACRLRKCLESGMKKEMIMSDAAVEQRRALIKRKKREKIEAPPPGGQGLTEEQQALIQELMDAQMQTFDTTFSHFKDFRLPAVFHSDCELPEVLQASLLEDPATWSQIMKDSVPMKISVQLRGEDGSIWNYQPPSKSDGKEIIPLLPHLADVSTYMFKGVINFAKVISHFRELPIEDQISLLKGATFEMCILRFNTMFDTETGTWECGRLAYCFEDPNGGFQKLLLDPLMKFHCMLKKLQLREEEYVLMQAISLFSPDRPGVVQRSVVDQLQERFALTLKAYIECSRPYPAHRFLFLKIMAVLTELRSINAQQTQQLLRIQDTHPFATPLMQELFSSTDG

[17] = qHTS assay for small molecule activators of the human pregnane X receptor (PXR) signaling pathway (AID 720659; call rule not given here; note: 0% is about no effect)
[18] = Cell Viability - LYMP2-001 (AID 921); note: nearly all actives have a fitted effect of over 70% in size; note: potency is the fitted concentration of half-maximal effect
Summary of the method: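 A lymphoblastoid cell line of human origin was treated with library compounds across a concentration series for 24 hours, and viable cell number was estimated from ATP-driven luciferase light output. Hill modeling gave AC50.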

[19] = qHTS assay for small molecule antagonists of retinoid X receptor alpha signaling (AID 588546; active = well fitted inhibition curve with a large enough effect in the signal ratio, with a control signal flat, not every such curve was filed as active; the % refers to the signal ratio;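 note: cells stimulated with 9-cis-retinoic acid as agonist; % is set by controls: 0 for no effect and ±100 for the full control effect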); settings: HEK293T RXRa-UAS-bla, beta-lactamase ratio, antagonist mode; measured here: W530 green channel, cytotoxicity proxy
Summary of the method: (§1)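 Beta-lactamase reporter inhibition, read as CCF4 fluorescence ratio (ex 405, em 460/530 nm) after 2 h at RT. HEK293T UAS-bla cells, 2500/well, were stimulated with 9-cis-RA at 500 or 100 nM final alongside test compound for 18 h at 37 C.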

[20] = target: Retinoic acid receptor RXR-alpha (Homo sapiens) (UniProt P19793); assay: as above; settings: HEK293T RXRa-UAS-bla, beta-lactamase ratio, antagonist mode
Chain of Retinoic acid receptor RXR-alpha (Homo sapiens) (P19793 whole entry, looked up): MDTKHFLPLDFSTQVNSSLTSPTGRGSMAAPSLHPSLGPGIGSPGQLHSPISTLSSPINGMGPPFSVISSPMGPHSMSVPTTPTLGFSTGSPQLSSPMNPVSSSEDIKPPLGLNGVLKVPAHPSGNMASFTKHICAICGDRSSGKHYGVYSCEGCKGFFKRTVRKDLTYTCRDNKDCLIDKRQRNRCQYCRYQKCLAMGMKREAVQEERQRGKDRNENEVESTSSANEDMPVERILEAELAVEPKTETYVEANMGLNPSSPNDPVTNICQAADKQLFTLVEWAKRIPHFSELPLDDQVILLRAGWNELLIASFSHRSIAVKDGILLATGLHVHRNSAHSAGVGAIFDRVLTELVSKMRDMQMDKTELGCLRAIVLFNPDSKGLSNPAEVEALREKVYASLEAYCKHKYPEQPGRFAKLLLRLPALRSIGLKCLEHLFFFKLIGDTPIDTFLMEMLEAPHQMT
Summary of the method: as §1

CCNCC
inactive: Potency [1] | Potency [2] | caspase-3 activation [3] 0.736% | outcome [4] | outcome [5] | Potency [6] | outcome [7] | outcome [8] | Potency [9] | Potency [10] | Potency [11] | Potency [12] | Potency [13] | activation [14] -0.962% | Potency [15] | max response [16] 0.38% | outcome [17]

ClCCOCOCCCl
-0.61%: max response [19]
inactive: Potency [1] | Potency [2] | caspase-3 activation [3] -0.171% | outcome [4] | outcome [5] | Potency [6] | Potency [18] | outcome [7] | outcome [8] | Potency [9] | Potency [10] | Potency [11] | max response [20] -0.285% | Potency [12] | Potency [13] | activation [14] 0.193% | Potency [15] | max response [16] 0.986% | outcome [17]

Cc1cnc[nH]1
inactive: Potency [1] | outcome [4] | outcome [5] | Potency [6] | Potency [18] | outcome [7] | outcome [8] | Potency [9] | Potency [10] | Potency [11] | max response [20] 4.17% | Potency [12] | Potency [13] | activation [14] 1.06% | Potency [15] | max response [16] -5.24% | outcome [17]
-10.6%: max response [19]

OC[P+](CO)(CO)CO
inactive: Potency [1] | Potency [2] | caspase-3 activation [3] 16.2% | outcome [4] | outcome [5] | Potency [6] | outcome [7] | outcome [8] | Potency [11] | max response [20] -5.42% and -52.4% | Potency [12] | Potency [13] | activation [14] -0.473% and -0.989% | max response [16] -2.2% and -0.448%
5.58% and 5.35%: max response [19]
active: Potency [18] 15.8 µM | Potency [10] 15.8 µM

O=NN1CCCCC1
inactive: Potency [1] | caspase-3 activation [3] 1.18% | outcome [5] | Potency [6] | Potency [18] | outcome [8] | Potency [9] | Potency [10] | Potency [11] | max response [20] 14.4% | Potency [12] | Potency [13] | activation [14] 1.05% | Potency [15] | max response [16] -1.74% | outcome [17]
-1.5%: max response [19]

O=C(O)C(Cl)(Cl)Br
inactive: Potency [1] | caspase-3 activation [3] 1.43% | outcome [4] | outcome [5] | Potency [6] | Potency [18] | outcome [7] | outcome [8] | Potency [9] | Potency [10] | Potency [11] | max response [20] 1% | Potency [12] | Potency [13] | activation [14] 0.0306% | Potency [15] | max response [16] 3.3% | outcome [17]
1.14%: max response [19]

COC(=O)c1ccccc1N
inactive: Potency [1] | Potency [2] | caspase-3 activation [3] 1.63% | outcome [4] | outcome [5] | Potency [6] | Potency [18] | outcome [7] | Potency [9] | Potency [11] | max response [20] 17.4% | Potency [12] | activation [14] 1.96% | Potency [15] | max response [16] -0.835% | outcome [17]
0.965%: max response [19]

C=CC=O
inactive: Potency [1] | Potency [2] | caspase-3 activation [3] 13.2% | outcome [5] | Potency [6] | Potency [18] | outcome [7] | outcome [8] | Potency [9] | Potency [10] | Potency [11] | Potency [12] | activation [14] 1.3% | Potency [15] | max response [16] 1.01% | outcome [17]

Nc1ccc(-c2ccc(N)cc2)cc1
-2.33%: max response [19]
inactive: Potency [1] | Potency [2] | caspase-3 activation [3] 0.684% | outcome [5] | Potency [18] | outcome [7] | outcome [8] | Potency [9] | Potency [10] | max response [20] 0.312% | Potency [12] | Potency [13] | activation [14] 11.6% | Potency [15] | outcome [17]

C=CC#N
inactive: Potency [1] | Potency [2] | caspase-3 activation [3] -0.0463% | outcome [4] | outcome [5] | Potency [6] | Potency [18] | outcome [7] | outcome [8] | Potency [9] | Potency [10] | Potency [11] | max response [20] 19% | Potency [12] | Potency [13] | activation [14] 2.03% | Potency [15] | max response [16] -2.96% | outcome [17]
-3.06%: max response [19]

CCOP(=O)(OCC)OCC
inactive: Potency [1] | Potency [2] | caspase-3 activation [3] -0.738% | outcome [4] | outcome [5] | Potency [6] | Potency [18] | outcome [7] | outcome [8] | Potency [9] | Potency [10] | Potency [11] | max response [20] 10.3% and -4.1% | Potency [12] | Potency [13] | activation [14] -0.171% and -0.669% | Potency [15] | max response [16] 0.98% and -0.959% | outcome [17]
9.41% and -13.4%: max response [19]

c1ccc(C2CO2)cc1 (stereo not given)
inactive: Potency [1] | Potency [2] | outcome [4] | outcome [5] | Potency [6] | Potency [18] | outcome [7] | outcome [8] | Potency [9] | Potency [10] | max response [20] 32.3% | Potency [12] | Potency [13] | activation [14] 0.299% | Potency [15] | max response [16] -1.42% | outcome [17]
-9.84%: max response [19]

NC1CCC(CC2CCC(N)CC2)CC1 (stereo not given)
inactive: Potency [1] | Potency [2] | outcome [4] | Potency [6] | outcome [7] | Potency [9] | Potency [10] | Potency [11] | max response [20] -0.208% and 1.62% | Potency [12] | Potency [13] | activation [14] -0.669% and 0.679% | Potency [15] | max response [16] 5.41% and 4.82% | outcome [17]
2.2% and -10.5%: max response [19]

O=Cc1ccc(Cl)cc1Cl
inactive: Potency [1] | Potency [2] | caspase-3 activation [3] 8.63% | outcome [4] | outcome [5] | Potency [6] | Potency [18] | outcome [7] | outcome [8] | Potency [10] | Potency [11] | max response [20] 2.38% | Potency [12] | Potency [13] | activation [14] -0.378% | Potency [15] | max response [16] 2.77% | outcome [17]
-13.3%: max response [19]

Reference: PubChem BioAssay (NCATS)
